Inconclusive results are not listed. Where a call stands in place of a potency, no number is given. Activity calls are given as the source filed them. Calls come from the whole dose curve; as a rule, active = well fitted inhibition curve with a large enough effect; inconclusive = small, poorly fitted or top-dose-only effect; inactive = flat fitted curve, though single readings scatter.
Potency is the fitted concentration of half-maximal effect.

The test system of one assay is CP291. Description: qHTS profiling for inhibitors of Plasmodium falciparum proliferation (AID 504749). Note: nearly all actives have a fitted effect of over 60% in size. The following applies: P. falciparum in erythrocytes, SYBR Green DNA, 72 h; series mostly up to 28.7 µM. In outline:
(§1)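 SYBR Green fluorescence of parasite DNA, read after lysis and overnight dark incubation, measured growth over 72 h in erythrocyte culture at 0.3% parasitemia and 2.5% hematocrit. Data normalised to DMSO and 0.29 uM artemisinin, with plate-drift correction.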
In general terms: Quantitative high-throughput screening tests each substance at several concentrations.
Turning to `O=C(O)CCNC(=O)c1ccccc1`, the Potency entry was “inactive”.
The same measure, in the same setting: with `CC(=O)Nc1ccc(OC(=O)c2ccccc2OC(C)=O)cc1` the entry was “inactive”; with `OCCOCCN1CCN(C2=Nc3ccccc3Sc3ccccc32)CC1`, “inactive”; with `CN1CCN(CCC(=O)N2c3ccccc3Sc3ccc(C(F)(F)F)cc32)CC1`, “inactive”.
Same read-out and setting: the result for `CCOCCn1c(N2CCCN(C)CC2)nc2ccccc21` reads “inactive”; that for `Cc1cccc(C)c1NC(=O)CN1CCCC1`, “inactive”; that for `O=C(CCN1CCN2CCCC2C1)N1c2ccccc2Sc2ccc(Cl)cc21` (stereo not drawn), “inactive”.
The same measure, in the same setting: the result for `CC(=O)O[C@H]1C[C@@H]2CC[C@@H]3[C@H](CC[C@@]4(C)[C@H]3C[C@H]([N+]3(C)CCCCC3)[C@@H]4OC(C)=O)[C@@]2(C)C[C@@H]1N1CCCCC1` reads “inactive”; that for `CCCN(CCc1cccs1)[C@H]1CCc2c(O)cccc2C1`, 10.7 µM (active).
Take `Cc1ccc(S(=O)(=O)NC(=O)NC2CCCC2)cc1`: the Potency entry was “inactive”.
Same read-out and setting: with `Cc1ccc(O)c([C@H](CCN(C(C)C)C(C)C)c2ccccc2)c1` the figure was 9.53 µM (active); with `CN(C)C(=O)Nc1ccc(Cl)c(Cl)c1`, “inactive”.
Same read-out and setting: with `O=C(Nc1cccc(C2=NCCN2)c1)Nc1cccc(C2=NCCN2)c1` the figure was 15.1 µM (active).
The same measure, in the same setting: with `CCCCCCCCOc1ccc(C(=O)c2ccccc2)c(O)c1` the entry was “inactive”; with `NS(=O)(=O)c1cc(C(=O)O)cc(N2CCCC2)c1Oc1ccccc1`, “inactive”.
Take `CN1CCN(C2=Nc3cc(F)ccc3Cc3ccccc32)CC1`: the Potency entry was “inactive”.
For the molecule `COc1ccc(CN(CCN(C)C)c2ncccn2)cc1`, the Potency result was “inactive”.
Take `CCCCCN=C(N)N/N=C/c1c[nH]c2ccc(OC)cc12`: the Potency is 13.5 µM (active).
The same measure, in the same setting: the result for `COc1cc(C(=S)N2CCOCC2)ccc1O` reads “inactive”; that for `O=C(Nc1ncc([N+](=O)[O-])s1)c1cccs1`, “inactive”.

The subject of a further assay is CP297. The assay is described as above. The following applies: P. falciparum in erythrocytes, SYBR Green DNA, 72 h; series mostly up to 28.7 µM. Put shortly:
as §1
As for `O=C(O)CCNC(=O)c1ccccc1`, the Potency result was “inactive”.
For `CC(=O)Nc1ccc(OC(=O)c2ccccc2OC(C)=O)cc1`, the Potency entry was “inactive”.
On the same count and under the same terms, with `OCCOCCN1CCN(C2=Nc3ccccc3Sc3ccccc32)CC1` the entry was “inactive”; with `CN1CCN(CCC(=O)N2c3ccccc3Sc3ccc(C(F)(F)F)cc32)CC1`, “inactive”; with `Cc1cccc(C)c1NC(=O)CN1CCCC1`, “inactive”.
The same measure, in the same setting: with `COC(=O)C(c1ccccc1Cl)N1CCc2sccc2C1` (stereo not drawn) the entry was “inactive”; with `O=C(CCN1CCN2CCCC2C1)N1c2ccccc2Sc2ccc(Cl)cc21` (stereo not drawn), “inactive”; with `CCCN(CCc1cccs1)[C@H]1CCc2c(O)cccc2C1`, 6.75 µM (active).
Same read-out and setting: the result for `CN1CCN(c2cc3c(cc2F)c(=O)c(C(=O)O)cn3-c2ccc(F)cc2)CC1` reads “inactive”.
On to `O=C(Nc1cccc(C2=NCCN2)c1)Nc1cccc(C2=NCCN2)c1`, for which the Potency is 13.5 µM (active).
In the case of `CCCCCCCCOc1ccc(C(=O)c2ccccc2)c(O)c1`, the Potency result was “inactive”.
On the same count and under the same terms, with `Cc1cc(-c2ccccc2)nnc1NCCN1CCOCC1` the entry was “inactive”.
The same measure, in the same setting: with `C[N+]1(C)CCC(=C(c2ccccc2)c2ccccc2)CC1` the entry was “inactive”.
On the same count and under the same terms, with `NS(=O)(=O)c1cc(C(=O)O)cc(N2CCCC2)c1Oc1ccccc1` the entry was “inactive”.
For `COc1ccc(CN(CCN(C)C)c2ncccn2)cc1`, the Potency result was “inactive”.
Take `CC1CCc2c(N3CCC(O)CC3)c(F)cc3c(=O)c(C(=O)O)cn1c23` (stereo not drawn): the Potency entry is “inactive”.
Same read-out and setting: with `COc1cc(C(=S)N2CCOCC2)ccc1O` the entry was “inactive”; with `O=C(Nc1ncc([N+](=O)[O-])s1)c1cccs1`, “inactive”.

Another assay has as its system CP305. The assay is described as above. The following applies: P. falciparum in erythrocytes, SYBR Green DNA, 72 h; series mostly up to 28.7 µM. In outline: as §1
For the molecule `O=C(O)CCNC(=O)c1ccccc1`, the Potency entry is “inactive”.
The same measure, in the same setting: the result for `CC(=O)Nc1ccc(OC(=O)c2ccccc2OC(C)=O)cc1` reads “inactive”; that for `OCCOCCN1CCN(C2=Nc3ccccc3Sc3ccccc32)CC1`, “inactive”.
On the same count and under the same terms, with `CN1CCN(CCC(=O)N2c3ccccc3Sc3ccc(C(F)(F)F)cc32)CC1` the entry was “inactive”; with `Cc1cccc(C)c1NC(=O)CN1CCCC1`, “inactive”.
Same read-out and setting: the result for `O=C(CCN1CCN2CCCC2C1)N1c2ccccc2Sc2ccc(Cl)cc21` (stereo not drawn) reads “inactive”; that for `CCCN(CCc1cccs1)[C@H]1CCc2c(O)cccc2C1`, 13.5 µM (active).
As for `Cc1ccc(S(=O)(=O)NC(=O)NC2CCCC2)cc1`, the Potency result was “inactive”.
Regarding `Cc1ccc(O)c([C@H](CCN(C(C)C)C(C)C)c2ccccc2)c1`, the Potency was 7.57 µM (active).
Still for that read-out and setting: the result for `O=C(Nc1cccc(C2=NCCN2)c1)Nc1cccc(C2=NCCN2)c1` reads 7.57 µM (active); that for `CCCCCCCCOc1ccc(C(=O)c2ccccc2)c(O)c1`, “inactive”; that for `Cc1cc(-c2ccccc2)nnc1NCCN1CCOCC1`, “inactive”.
Same read-out and setting: with `NS(=O)(=O)c1cc(C(=O)O)cc(N2CCCC2)c1Oc1ccccc1` the entry was “inactive”; with `CN1CCN(C2=Nc3cc(F)ccc3Cc3ccccc32)CC1`, “inactive”; with `COc1ccc(CN(CCN(C)C)c2ncccn2)cc1`, “inactive”.
Still for that read-out and setting: the result for `CN(CCCN1c2ccccc2CCc2ccccc21)CC(=O)c1ccc(Cl)cc1` reads “inactive”; that for `COc1cc(C(=S)N2CCOCC2)ccc1O`, “inactive”.
In the case of `O=C(Nc1ncc([N+](=O)[O-])s1)c1cccs1`, the Potency result is “inactive”.

A further assay relates to CP315. Described as above. The following applies: P. falciparum in erythrocytes, SYBR Green DNA, 72 h; series mostly up to 28.7 µM. In outline: as §1
Take `O=C(O)CCNC(=O)c1ccccc1`: the Potency entry is “inactive”.
Take `CC(=O)Nc1ccc(OC(=O)c2ccccc2OC(C)=O)cc1`: the Potency result is “inactive”.
The same measure, in the same setting: with `OCCOCCN1CCN(C2=Nc3ccccc3Sc3ccccc32)CC1` the entry was “inactive”; with `CN1CCN(CCC(=O)N2c3ccccc3Sc3ccc(C(F)(F)F)cc32)CC1`, “inactive”; with `CCOCCn1c(N2CCCN(C)CC2)nc2ccccc21`, “inactive”.
The same measure, in the same setting: the result for `CN1CCN(c2c(F)cc3c(=O)c(C(=O)O)cn4c3c2SCC4)CC1` reads “inactive”; that for `Cc1cccc(C)c1NC(=O)CN1CCCC1`, “inactive”; that for `O=C(CCN1CCN2CCCC2C1)N1c2ccccc2Sc2ccc(Cl)cc21` (stereo not drawn), “inactive”.
For the molecule `CC(=O)O[C@H]1C[C@@H]2CC[C@@H]3[C@H](CC[C@@]4(C)[C@H]3C[C@H]([N+]3(C)CCCCC3)[C@@H]4OC(C)=O)[C@@]2(C)C[C@@H]1N1CCCCC1`, the Potency entry is “inactive”.
Still for that read-out and setting: the result for `Cc1ccc(S(=O)(=O)NC(=O)NC2CCCC2)cc1` reads “inactive”; that for `Cc1ccc(O)c([C@H](CCN(C(C)C)C(C)C)c2ccccc2)c1`, 16.9 µM (active).
Still for that read-out and setting: the result for `CCN(CC)CCOc1ccc2c(c1)C(=O)c1cc(OCCN(CC)CC)ccc1-2` reads “inactive”.
On the same count and under the same terms, the result for `CC(C)(Cc1c[nH]c2ccccc12)NCC(O)COc1ccccc1C#N` (stereo not drawn) reads “inactive”.
In the case of `CN1CCN(c2cc3c(cc2F)c(=O)c(C(=O)O)cn3-c2ccc(F)cc2)CC1`, the Potency entry is “inactive”.
On the same count and under the same terms, with `O=C(Nc1cccc(C2=NCCN2)c1)Nc1cccc(C2=NCCN2)c1` the figure was 16.9 µM (active).
On the same count and under the same terms, with `CCCCCCCCOc1ccc(C(=O)c2ccccc2)c(O)c1` the entry was “inactive”; with `Cc1cc(-c2ccccc2)nnc1NCCN1CCOCC1`, “inactive”.
Still for that read-out and setting: with `C[N+]1(C)CCC(=C(c2ccccc2)c2ccccc2)CC1` the entry was “inactive”; with `NS(=O)(=O)c1cc(C(=O)O)cc(N2CCCC2)c1Oc1ccccc1`, “inactive”.
For the molecule `CN(C)CCOC(c1ccc(Cl)cc1)c1ccccn1` (stereo not drawn), the Potency result is “inactive”.
Turning to `CN1CCN(C2=Nc3cc(F)ccc3Cc3ccccc32)CC1`, the Potency result is “inactive”.
Turning to `Cc1ccc2c(Br)cc(Br)c(O)c2n1`, the Potency was 12 µM (active).
The same measure, in the same setting: with `NC1CCN(c2nc3c(cc2F)c(=O)c(C(=O)O)cn3-c2ccc(F)cc2F)C1` (stereo not drawn) the entry was “inactive”.
On the same count and under the same terms, the result for `COc1ccc(CN(CCN(C)C)c2ncccn2)cc1` reads “inactive”; that for `CN1CCC[C@@H]1CCO[C@](C)(c1ccccc1)c1ccc(Cl)cc1`, “inactive”.
The same measure, in the same setting: with `CC1CCc2c(N3CCC(O)CC3)c(F)cc3c(=O)c(C(=O)O)cn1c23` (stereo not drawn) the entry was “inactive”; with `CN(CCCN1c2ccccc2CCc2ccccc21)CC(=O)c1ccc(Cl)cc1`, “inactive”.
Turning to `Oc1c(Cl)cc(Cl)c(Cl)c1Cc1c(O)c(Cl)cc(Cl)c1Cl`, the Potency was 6.75 µM (active).
The same measure, in the same setting: with `CCN(CC)CCOc1ccccc1C(=O)CCc1ccccc1` the entry was “inactive”; with `CCCCCN=C(N)N/N=C/c1c[nH]c2ccc(OC)cc12`, “inactive”.
Still for that read-out and setting: the result for `COc1cc(C(=S)N2CCOCC2)ccc1O` reads “inactive”; that for `O=C(Nc1ncc([N+](=O)[O-])s1)c1cccs1`, “inactive”.
